# Pf growth 48h = Primary qHTS for delayed death inhibitors of the malarial parasite plastid, 48 hour incubation | 310,000 compounds, 5.9% hits | Potency, µM (titrated, usually from 28.7 µM), without a hit: at the highest dose activity change, negative = inhibition, most hits filed as inhibitors | P. falciparum luciferase growth in erythrocytes, 48 h; further: on the % scale 0 is the no-effect control and ±100 the full control effect
#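 First compound was added to culture medium, then infected red cells at 0.1% parasitemia and 2% hematocrit (final). After incubation at 37 C under 5% CO2, luciferase detection reagent was dispensed and light output recorded.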
# SARS PLpro yeast = qHTS of Yeast-based Assay for SARS-CoV PLP. 330,000 compounds, 0.19% hits. Potency, µM (titrated, usually from 32.9 µM), without a hit: at the top dose activity, positive = growth rescue, actives largely listed as activators. AID 485353, 2010. S. cerevisiae expressing SARS-CoV PLpro, growth rescue; calls by dose curve; further: 0% is about no effect; nearly all actives have a fitted effect of over 55% in size
# AmpC detergent = qHTS Inhibitors of AmpC Beta-Lactamase (assay with detergent); Potency, µM (titrated, usually from 114 µM), for the others: at the top dose activity change, negative = inhibition, most hits filed as inhibitors; AID 485294, 2010; AmpC hydrolysis of nitrocefin, absorbance 480 nm, 0.01% Triton; 370,000 compounds, 0.041% hits; P00811;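 further: 0% = no-compound wells and -100% = no-enzyme wells; nearly all actives have a fitted effect of over 25% in size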
# Target sequence (P00811 whole entry, looked up): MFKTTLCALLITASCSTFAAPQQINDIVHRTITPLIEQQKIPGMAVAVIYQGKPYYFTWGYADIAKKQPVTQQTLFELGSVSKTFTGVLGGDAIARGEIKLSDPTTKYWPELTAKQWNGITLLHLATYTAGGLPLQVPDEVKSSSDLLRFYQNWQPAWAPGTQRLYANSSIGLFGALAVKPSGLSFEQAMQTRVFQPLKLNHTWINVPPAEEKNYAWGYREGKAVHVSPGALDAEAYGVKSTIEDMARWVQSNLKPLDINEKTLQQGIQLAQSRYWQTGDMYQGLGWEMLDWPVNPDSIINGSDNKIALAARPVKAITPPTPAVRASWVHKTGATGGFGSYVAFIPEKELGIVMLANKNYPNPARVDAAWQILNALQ
#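 20 mM phosphate pH 7.0 + 0.01% (detergent screen) or 0.0001% Triton X-100; 5.3 nM AmpC reagent; cpd preinc 15 min RT; nitrocefin (800 uM stock) to start; A480 q20 s × 4 min; Activity was normalised to no-enzyme and no-compound control wells.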
# Pf growth 96h = Primary qHTS for delayed death inhibitors of the malarial parasite plastid, 96 hour incubation | P. falciparum luciferase reporter growth, 96 h | Potency, µM (titrated, usually from 28.7 µM), for inactives: top-dose activity change, negative = inhibition, most hits filed as inhibitors | 320,000 compounds, 6.9% hits | AID 504834, 2011; further: on the % scale 0 is the no-effect control and ±100 the full control effect
#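 96 h incubation, 37 C, 5% CO2, of luciferase-reporter P. falciparum-infected RBCs (2% hematocrit, 0.05% parasitemia final) with test compounds; endpoint luminescence.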
# Sm TGR block = qHTS Assay for the Inhibitors of Schistosoma Mansoni Peroxiredoxins | Schistosoma mansoni thioredoxin glutathione reductase (TGR), Q962Y6 | purified TGR, DTNB reduction, TNB absorbance 405 nm | Potency, µM (doses to about 114 µM), for the others: top-dose activity change, negative = inhibition, most hits filed as inhibitors | 360,000 compounds, 3% hits | AID 485364, 2010; further: on the % scale 0 is the no-effect control and ±100 the full control effect; nearly all actives have a fitted effect of over 60% in size
#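 Kinetic colorimetric format: TGR-catalysed, NADPH-driven DTNB reduction monitored via TNB absorbance. Enzyme dispensed at 20 nM; compound exposure 15 min at room temperature before reaction start.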
# AmpC inh no detg = qHTS Inhibitors of AmpC Beta-Lactamase (assay without detergent); P00811; AmpC nitrocefin hydrolysis, absorbance 480 nm, 0.0001% Triton; Potency, µM (highest dose often 57.1 µM), inactives show top-dose activity change, negative = inhibition, actives largely listed as inhibitors; 330,000 compounds, 0.52% hits; AID 485341, 2010;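 further: plate controls were no compound for no effect and no enzyme for full effect; nearly all actives have a fitted effect of over 20% in size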
#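 AmpC (5.3 nM in the dispensed reagent) in 20 mM phosphate pH 7.0 with 0.01% (detergent screen) or 0.0001% Triton X-100 was preincubated with compounds for 15 min at room temperature. Nitrocefin was then added from an 800 uM solution, and hydrolysis was followed at 480 nm.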
# Starred values were filed as active, the others as inactive; ? = inconclusive; . = not tested or not shown; [ ] = remark or other dose. Shown are actives, neighbours in structure and some others; about 12% of the full set was active somewhere. Unless noted, the call rests on the fitted dose curve; in most records, active means well fitted curve in the direction sought with a large enough effect; inconclusive means small, poorly fitted or top-dose-only effect, or another doubt; inactive means no such curve, though single readings can be large; an effect the other way counts as inactive or inconclusive. Potency means the concentration at half of the fitted maximal effect.
SMILES,Pf growth 48h,SARS PLpro yeast,AmpC detergent,Pf growth 96h,Sm TGR block,AmpC inh no detg
COc1cc2c(cc1NC(=S)NC(=O)c1c(OC)cccc1OC)oc1ccccc12,4.1µM*,0%,?,3.7µM*,1%,-18%
CCOC(=O)CC1C(=O)NCCN1C(=O)COc1ccc(C(C)(C)C)cc1 (centres undefined),0%,3%,0%,28%,-1%,57%
CNC(=O)c1ccsc1NC(=O)c1ccc(S(=O)(=O)N2CCCc3ccccc32)cc1,12µM*,-29%,0%,9.3µM*,-2%,-14%
CCCC(=O)Nc1ccc(NC(=O)c2ccco2)cn1,82%,-2%,-14%,8.3µM*,1%,-6%
COc1ccc(OC)c(C(=O)N2CCC(C(=O)c3ccc(F)cc3)CC2)c1,-16%,25%,-3%,9.3µM*,-13%,31%
COc1cc2c(cc1OC)C(C(=O)N(C)Cc1ccccc1)C(c1cccnc1)N(C)C2=O (centres undefined),8%,-2%,?,3.7µM*,-1%,5%
COc1ccc(C2SCC(=O)Nc3c2c(C)nn3-c2ccccc2)cc1 (centres undefined),.,12%,?,-7%,-6%,-6%
COc1ccccc1-n1c(SCC(=O)N2CCOCC2)nc(O)cc1=O,?,3%,2%,?,3%,-2%
COc1ccc(Cl)cc1NC(=O)CC(=O)Nc1cc(Cl)ccc1OC,?,-3%,?,8%,4%,-36%
CC(=O)Nc1ccc(NC(=O)c2cc(-c3cc(C)c(C)cc3O)n[nH]2)cc1,1µM*,2%,-4%,?,-11%,-1%
c1ccc(C[n+]2ccccc2)cc1,?,2%,-15%,?,-1%,-12%
CC(=O)Nc1ccccc1OCc1cc(=O)n2c3c(sc2n1)CCCC3,.,.,0%,.,1%,.
COCCn1nnnc1C(c1cccs1)N1CCN(c2ccccc2)CC1 (centres undefined),-16%,-1%,-13%,?,9%,32%
CCOC(=O)c1cnc(-c2ccccc2)nc1Oc1ccccc1,18%,-8%,-8%,-25%,10%,4%
COC(=O)c1c(NC(=O)c2ccc(S(=O)(=O)N3CCC(C)CC3)cc2)sc2c1CCN(C)C2,.,.,2%,.,0%,.
CCC(=O)N1c2ccccc2CC1C(=O)NCc1ccc(N(C)C)cc1 (centres undefined),.,.,-10%,.,-1%,.
Cc1cc2ccccn2c1C(=O)c1ccccc1F,11%,-4%,6%,34%,-2%,-28%
CCC(C)(C)n1nnnc1C(c1cc2cc(C)cc(C)c2[nH]c1=O)N1CCN(C(=O)c2ccco2)CC1 (centres undefined),?,-4%,-1%,1.7µM*,18µM*,36%
O=C(c1cccc(Br)c1)N1CCN(S(=O)(=O)N2CCCCCC2)CC1,1%,6%,-6%,-6%,8%,71%
O=[N+]([O-])c1ccc(N2CCNCC2)cc1NCc1ccco1,1%,17%,-11%,-6%,-7%,18µM*
COc1cccc(CNC(=O)CNC(=S)N(Cc2ccccc2)Cc2ccccc2F)c1,12µM*,-4%,?,1%,-4%,-11%
CCCN1C(=O)c2ccccc2NC1c1cc(OC)c(OC)c(OC)c1 (centres undefined),?,6%,-4%,3%,-2%,-12%
COc1ccc(N2CC(C(=O)NCCc3ccc(OC)c(OC)c3)CC2=O)cc1 (centres undefined),2%,-1%,?,-4%,0%,-12%
COCCn1nnnc1C(c1ccc(OC)c(OC)c1)N1CCN(c2nc3ccccc3s2)CC1 (centres undefined),13µM*,1%,-2%,2.9µM*,-15%,208%
CCOc1cc(/C=C2/C(=O)ON=C2C)ccc1OCc1ccccc1,?,0%,-9%,-8%,50µM*,-3%
SMILES,Pf growth 48h,SARS PLpro yeast,AmpC detergent,Pf growth 96h,Sm TGR block,AmpC inh no detg
O=[N+]([O-])c1cc(/C=N\Nc2ccccn2)ccc1Cl,24%,0%,1%,7.4µM*,-6%,-25%
COc1ccc(Nc2nc(N)nc(CSC(=S)N3CCN(C)CC3)n2)cc1,17%,0%,1%,?,30%,-10%
CCCc1n(CC(O)COCC2CC=CCC2)c2ccccc2[n+]1C (centres undefined),?,0%,?,35%,0%[57.1 µM],8%
Cc1cccc(OCC(=O)N/N=C/c2cccn2C)c1,12%,0%,3%,15%,5%,-13%
CC(C)C[C@H]1C(=O)N2CCCC2[C@]2(O)O[C@](NC(=O)[C@@H]3C=C4c5cccc6[nH]cc(c56)CC4N(C)C3)(C(C)C)C(=O)N12 (some centres undefined),2.6µM*,-2%,?,2.3µM*,10µM*,94%
COC(=O)C1=NN(c2ccccc2)C2(S1)S/C(=C\c1ccccc1)C(=O)N2c1ccccc1 (centres undefined),13µM*,-9%,2%,.,-3%,-23%
COc1cccc(NC(=O)CCCCCN2C(=O)[C@@H]3Cc4ccccc4CN3C2=O)c1,?,-3%,3%,12µM*,5%,12%
Cc1ccc(OCC(=O)N2CCN(Cc3ccc4c(c3)OCO4)CC2)cc1,18%,0%,?,-1%,-3%,-8%[11.4 µM]
CC(C)CNc1nnnc2c1sc1nc(N3CCOCC3)c3c(c12)CC(C)(C)SC3,?,-8%,3%,?,0%,-25%
CCOc1cc(/C=N/OC(C)=O)ccc1OCc1ccccc1,27%,1%,-2%,10µM*,-4%,20%
O=c1oc2ccc3ccccc3c2cc1-c1nnc(Nc2cccc(C(F)(F)F)c2)s1,.,.,3%,.,?,.
CCCN(C(=O)Cn1c(=O)oc2cc(Cl)ccc21)c1ccc(C(C)C)cc1,.,.,?,.,7%,.
Cc1nn(Cc2ccccc2)c2ncccc12,?,3%,-8%,?,-1%,-4%

# Screens as filed in PubChem.
